Inconclusive results are not listed. Unmarked numbers belong to inactive results. Active and inactive are the calls of the source. Calls follow the shape of the full dose curve.
% is scaled to controls: 0 for no effect and ±100 for the full control effect.

A short description of this experiment: qHTS assay for small molecule agonists of the p53 signaling pathway - cell viability (AID 651633).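 Also: p53RE-bla HCT reporter cells with a stable beta-lactamase p53 reporter; nearly all actives have a fitted effect of over 30% in size.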 Conditions: p53RE-bla HCT-116 viability, ATP luminescence, 16 h; series mostly up to 83.3 µM; activity change, negative = cytotoxicity: at the top concentration. The source says: National Center for Advancing Translational Sciences [NCATS]
NIH Chemical Genomics Center [NCGC]
U.S. Environmental Protection Agency [EPA]
National Institutes of Environmental Health Sciences [NIEHS]
National Toxicology Program [NTP]
U.S. Food and Drug Administration [FDA]
p53, a tumor suppressor protein, is activated following cellular insult, including DNA damage and other cellular stresses. The activation of p53 regulates cell fate by inducing DNA repair, cell cycle arrest, apoptosis, or cellular senescence. The activation of p53, therefore, is a good indicator of DNA damage and other cellular stresses. […] The activation of the reporter gene under culture conditions can be detected by fluorescence intensity. This cell line was used to screen the Tox21 compound library in a 1536-well plate format and to identify agonists that activate the p53 signaling pathway.
Tox21 Assay Protocol Summary:
The p53RE-bla cells were dispensed at 4,000 cells/5 ul/well in 1536-well black wall/clear bottom plates using a Multidrop dispenser. After the assay plates were incubated at a 37 C/5% CO2 incubator for 5 hours, 23 nL of compounds dissolved in DMSO, positive controls or DMSO only was transferred to the assay plate by a pin tool. The plates were incubated at 37 C for 16 hours. After 1 uL of LiveBLAzerTM B/G FRET substrate was added using a Flying Reagent Dispenser, the plates were incubated at room temperature for 2 hours, and fluorescence intensity was measured by an Envision plate reader.
For cell viability readout that measures cytotoxicity, 4 ul/well of CellTiter-Glo reagent was added into the assay plates using a Flying Reagent Dispenser. After 30 min incubation at room temperature, the luminescence intensity in the plates was measured using a ViewLux plate reader.
In general terms: Quantitative high-throughput screening tests each substance at several concentrations.
Take `Nc1ccccc1C(=O)O`: the result was inactive. `Nc1c(Cl)c(Cl)nc(C(=O)O)c1Cl`: the compound was called inactive. For `CCOC(=O)c1ccccc1C(=O)OCC`, the compound was called inactive.

Turning to `C1CC2OC2CC1C1CO1` (stereo not given), the call was inactive. `COC(=O)NC(=S)Nc1ccccc1NC(=S)NC(=O)OC`: the “activity change, negative = cytotoxicity” value is 18%. `CCOP(OCC)OCC`: the call was inactive. On to `O=[N+]([O-])c1ccccc1`, for which the compound was classed as inactive. As for `Cc1[nH]c(=O)n(C(C)(C)C)c(=O)c1Cl`, the call was inactive. In the case of `Cc1cc(-c2cc(C)c(N)c(C)c2)cc(C)c1N`, the outcome was inactive. The same measure, in the same setting: with `CCC[N+](=O)[O-]` the entry was “inactive”; with `NCCc1ccc(O)cc1`, “inactive”; with `CN(C)CCO`, “inactive”. Same read-out and setting: under `CCCN(CCC)N=O` stands “inactive”; under `CC(C#N)CCC#N` (stereo not given), “inactive”; under `CCOP(=S)(OCC)SCCSCC`, “inactive”. In the case of `O=c1[nH]c2ccccc2c(=O)o1`, the result was inactive. As to `CCCCCCCCCl`, the compound was called inactive. For the compound `COC(=O)NS(=O)(=O)c1ccc(N)cc1`, the call was inactive. Same read-out and setting: with `CCCCCOC(=O)c1ccccc1C(=O)OCCCCC` the entry was “inactive”.

Consider `OC(O)C(Cl)(Cl)Cl`, for which the compound was classed as inactive. For the compound `CC(C)(C)OOC(=O)c1ccccc1`, the outcome was inactive. Regarding `COC(=O)c1ccccc1N`, the outcome was inactive. For `CC(C)C#N`, the result was inactive. As for `O=c1[nH]c(=O)[nH]c(=O)[nH]1`, the compound was classed as inactive.

For `COP(N)(=O)SC` (stereo not given), the compound was classed as inactive. `O=C1CCCN1`: the compound was classed as inactive. As for `CC(Br)C(=O)O` (stereo not given), the result was inactive. For `CN=C=S`, the call was inactive. In the case of `c1ccc2c(c1)oc1ccccc12`, the compound was classed as inactive. As to `Cc1ccc(N)cc1Cl`, the call was inactive. As for `Clc1ccccc1Cl`, the outcome was inactive. For `O=S(=O)(c1ccc(Cl)cc1)c1cc(Cl)c(Cl)cc1Cl`, the result was inactive. Take `Cc1cc(Cl)ccc1O`: the result was inactive. On the same count and under the same terms, under `CC(C)=C[C@@H]1[C@@H](C(=O)OCc2coc(Cc3ccccc3)c2)C1(C)C` stands “inactive”; under `NCC(O)c1ccc(O)cc1` (stereo not given), “inactive”.

In the case of `CN(C)N=O`, the compound was classed as inactive. Consider `CCCCCCCCCCCC#N`, for which the outcome was inactive. Turning to `CN(C)[C@@H]1C(=O)C(C(N)=O)=C(O)[C@@]2(O)C(=O)C3=C(O)c4c(O)cccc4[C@@](C)(O)[C@H]3C[C@@H]12`, the result was inactive. Same read-out and setting: under `CC(C)(Cl)Cl` stands “inactive”. On to `Cn1cc(-c2ccccc2)c(=O)c(-c2cccc(C(F)(F)F)c2)c1`, for which the compound was called inactive.

(Values after PubChem BioAssay (Tox21).)
